GBA activity up: increases beta-glucosidase activity in Gaucher fibroblasts | P04062 | L444P Gaucher fibroblasts, 4-MU-glucoside fluorescence, 3 days | activation, % at 10 µM | 0.44% of 30,000 active; in the data active means activation above about 65%;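 further: 0% = vehicle wells and 100% = positive control wells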
Active calls of the source: *. Shown is part of a subset that was picked to be rich in hits.

SMILES | GBA activity up
Cc1cc(NC(=O)CSc2nc3ccccc3[nH]2)no1 | 99.9*
CC1Cc2cc(/C(O)=C3/C(=O)C(=O)N(CCCN(C)C)C3c3ccncc3)ccc2O1 (stereo unspecified) | 2.8
CCOC(=O)Nc1c(C(=O)OC)[nH]c2cccc(OC)c12 | -1.7
O=C(CCn1c(=S)[nH]c2cc3c(cc2c1=O)OCO3)NCCN1CCCC1 | 2.3
O=C1OCCN1CCN(CN1C(=O)CCC1=O)CN1C(=O)CCC1=O | -15.3
COc1cccc(-c2n[nH]c(=S)n2Cc2ccco2)c1OC | 6.1
COc1ccc(CN(Cc2cc3cccc(C)c3[nH]c2=O)C(=O)N(C)C)cc1 | 72.3*
Cc1ccc(-n2c(=O)c(C#N)cc3c(=O)n4ccccc4nc32)cc1 | 134.0*
c1ccc(Cn2c(SCc3nc4ccccc4s3)nnc2-c2ccco2)cc1 | 127.2*
CC(C)n1c(SCC(N)=O)nc2c1c(=O)[nH]c(=O)n2C | 11.7
CCOc1ccc(C(C)=O)cc1Cn1nc(C(=O)O)c2ccccc2c1=O | -18.1
C/C=C/CSc1nc2c(c(=O)[nH]c(=O)n2C)n1C(C)C | -56.2
Cc1ccccc1CS(=O)(=O)Cc1ccc(C(=O)NCCCN2CCOCC2)o1 | 23.1
CCOC(=O)c1c(C)n(C)c2cc(Br)c(C(=O)OC)cc12 | -11.4
CCOCCCn1c(=N)c(C(=O)NCc2ccc3c(c2)OCO3)cc2c(=O)n3ccccc3nc21 | -15.1
O=C(c1ccco1)c1cn(CC(=O)N2CCCCC2)c2ccccc12 | -36.2
Cc1ccc(CN(Cc2cc3cccc(C)c3[nH]c2=O)C(=O)N(C)C)cc1 | -11.7
CCSc1ccccc1C(=O)NCc1ccc2c(c1)OCO2 | 0.0
COC(=O)C1=C(NC(=O)c2ccc(C)c(C)c2)CCS1 | 13.7

Bioassay records as filed in PubChem BioAssay.
